The values below come from article PMC8384837, “Expanding the binding specificity for RNA recognition by a PUF domain”.

Assay in all cases: yeast three-hybrid, YBZ-1, SC-Leu-His + 0.5 mM 3-AT, 4 days
Settings in all cases: tags: N-Gal4 AD-HA kept; label: inside an RPR1-promoter hybrid RNA with tandem MS2 sites; ssRNA

For one assay, the target named is PUM1 PUF domain R7-RRI (Homo sapiens, UniProt Q14671 828-1176, S1079R;N1080R;E1083I). The gist of the method:
(§1)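 The interaction score is the log change in variant frequency from input to selection. Scores were computed in log2 with a pseudocount of 1 for absent variants, using Illumina sequencing of PCR-amplified repeat regions. The input came from four days on SC-Leu and the selection from four days on SC-Leu-His + 0.5 mM 3-AT. The cells were strain YBZ-1 (LexA–MS2 coat fusion, HIS3 reporter) co-expressing Pumilio-1 PUF domain libraries and matching RNA elements from a centromeric plasmid.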

In another assay the target is PUM1 PUF domain R5-QLR (Homo sapiens, UniProt Q14671 828-1176, C1007Q;R1008L;Q1011R). The gist of the method: as §1
Another assay deals with PUM1 PUF domain R8-KWA (Homo sapiens, UniProt Q14671 828-1176, N1122K;Y1123W;Q1126A). The gist of the method:
as §1

Another assay concerns the target PUM1 PUF domain R2-AFW (Homo sapiens, UniProt Q14671 828-1176, N899A;Y900F;Q903W). The gist of the method:
as §1

A further assay concerns the target PUM1 PUF domain R3-DAK (Homo sapiens, UniProt Q14671 828-1176, C935D;R936A;Q939K). The gist of the method:
as §1

A further assay has as its target T1, PUM1 PUF domain R6-CYI (Homo sapiens, UniProt Q14671 828-1176, N1043C;Q1047I).
T1 sequence: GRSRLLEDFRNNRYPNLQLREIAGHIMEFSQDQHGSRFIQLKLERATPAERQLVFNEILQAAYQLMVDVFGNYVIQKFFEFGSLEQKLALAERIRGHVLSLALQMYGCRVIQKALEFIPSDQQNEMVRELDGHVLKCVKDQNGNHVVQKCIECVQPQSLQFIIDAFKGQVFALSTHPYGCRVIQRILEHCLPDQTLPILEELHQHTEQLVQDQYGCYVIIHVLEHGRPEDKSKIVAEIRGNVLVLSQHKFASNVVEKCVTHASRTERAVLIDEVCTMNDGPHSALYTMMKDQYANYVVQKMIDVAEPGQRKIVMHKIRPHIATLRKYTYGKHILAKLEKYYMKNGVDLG
Summed up:
as §1

Chain of PUM1 PUF domain R8-KWA (Q14671 828-1176 N1122K/Y1123W/Q1126A): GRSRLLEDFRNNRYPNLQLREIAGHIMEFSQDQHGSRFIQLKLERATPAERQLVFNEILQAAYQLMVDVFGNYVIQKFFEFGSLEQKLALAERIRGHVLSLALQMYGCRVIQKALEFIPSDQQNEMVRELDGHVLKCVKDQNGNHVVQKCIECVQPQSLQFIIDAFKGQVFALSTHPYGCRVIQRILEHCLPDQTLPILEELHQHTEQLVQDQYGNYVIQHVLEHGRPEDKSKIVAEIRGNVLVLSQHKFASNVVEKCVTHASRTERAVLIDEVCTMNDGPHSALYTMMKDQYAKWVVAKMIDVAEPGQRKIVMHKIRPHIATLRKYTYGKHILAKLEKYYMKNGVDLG

In the case of “GGCUAGAACUAGUGGAUCCCCCGGCGCCCGGCGGCUCGAGCCCGGGUAAGUCUAAAUAGUCUGCAUGCCGCCGGGCGCCAUGCCUGCAGGUCGACUCUAGAAAACAUG”, the binding signal with PUM1 PUF domain R7-RRI is 5.69 log2 enrichment (interaction score).

As for “GGCUAGAACUAGUGGAUCCCCCGGCGCCCGGCGGCUCGAGCCCGGGUAAGUGUUAAUAGUCUGCAUGCCGCCGGGCGCCAUGCCUGCAGGUCGACUCUAGAAAACAUG”, in the assay with PUM1 PUF domain R5-QLR, the binding signal is 0.88 log2 enrichment (interaction score).

As to “GGCUAGAACUAGUGGAUCCCCCGGCGCCCGGCGGCUCGAGCCCGGGUAAGCGUAAAUAGUCUGCAUGCCGCCGGGCGCCAUGCCUGCAGGUCGACUCUAGAAAACAUG”, in the assay with PUM1 PUF domain R8-KWA, the binding signal is 3.8 log2 enrichment (interaction score).

With “GGCUAGAACUAGUGGAUCCCCCGGCGCCCGGCGGCUCGAGCCCGGGUAAGUGUAAAAAGUCUGCAUGCCGCCGGGCGCCAUGCCUGCAGGUCGACUCUAGAAAACAUG”, in the assay with PUM1 PUF domain R2-AFW, the binding signal was 4.3 log2 enrichment (interaction score).

Regarding “GGCUAGAACUAGUGGAUCCCCCGGCGCCCGGCGGCUCGAGCCCGGGUAAGUGUCAAUAGUCUGCAUGCCGCCGGGCGCCAUGCCUGCAGGUCGACUCUAGAAAACAUG”, the binding signal in the assay with PUM1 PUF domain R5-QLR is 6.43 log2 enrichment (interaction score).

As to “GGCUAGAACUAGUGGAUCCCCCGGCGCCCGGCGGCUCGAGCCCGGGUAAGUGUAAUUAGUCUGCAUGCCGCCGGGCGCCAUGCCUGCAGGUCGACUCUAGAAAACAUG”, in the assay with PUM1 PUF domain R3-DAK, the binding signal was 3.6 log2 enrichment (interaction score).

“GGCUAGAACUAGUGGAUCCCCCGGCGCCCGGCGGCUCGAGCCCGGGUAAGUGAAAAUAGUCUGCAUGCCGCCGGGCGCCAUGCCUGCAGGUCGACUCUAGAAAACAUG”: the binding signal with PUM1 PUF domain R6-CYI is 5.81 log2 enrichment (interaction score).

Consider “GGCUAGAACUAGUGGAUCCCCCGGCGCCCGGCGGCUCGAGCCCGGGUAAGUGUAAAGAGUCUGCAUGCCGCCGGGCGCCAUGCCUGCAGGUCGACUCUAGAAAACAUG”, for which the binding signal with PUM1 PUF domain R2-AFW is 1.14 log2 enrichment (interaction score).
